# Bioassay records: PubChem, National Center for Advancing Translational Sciences (NCATS)
# Pf growth 48h: Primary qHTS for delayed death inhibitors of the malarial parasite plastid, 48 hour incubation; P. falciparum luciferase growth in erythrocytes, 48 h; Potency, µM (doses to about 28.7 µM), for inactives: at the highest dose activity change, negative = inhibition, usual class: inhibitors; actives 5.9% (n = 310,000); AID 504832, 2011
#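 Luciferase-expressing P. falciparum in infected erythrocytes (2% hematocrit, 0.1% parasitemia final) in RPMI 1640/0.5% Albumax were exposed to compound for 48 hours at 37 C, 5% CO2; growth read as luminescence.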
# Pf growth 96h: Primary qHTS for delayed death inhibitors of the malarial parasite plastid, 96 hour incubation; P. falciparum luciferase reporter growth, 96 h; Potency, µM (titrated, usually from 28.7 µM), without a hit: top-dose activity change, negative = inhibition, most hits filed as inhibitors; actives 6.9% (n = 320,000)
#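 P. falciparum expressing integrated firefly luciferase, in erythrocytes at 2% hematocrit, 0.05% parasitemia, incubated with compounds 96 h at 37 C, 5% CO2. Growth inhibition read as loss of luminescence; two-generation exposure targets delayed-death apicoplast inhibitors.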
# AMA1-RON2 inh: qHTS for Inhibitors of AMA1-RON; Towards Development of Antimalarial Drug Lead: Primary Screen. Plasmodium falciparum AMA1 (3D7) - RON2 peptide interaction. AlphaScreen AMA1-biotinylated RON2 peptide binding. Potency, µM (top dose mostly 58.2 µM), inactives show at the highest dose activity change, negative = inhibition, hits mostly inhibitors. actives 0.2% (n = 360,000). AID 720542, 2013;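 further: 0% = vehicle wells and -100% = peptide control; nearly all actives have a fitted effect of over 45% in size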
#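 AMA1 (3D7) with his tag at 25 nM final met compounds first, then biotinylated RON2 peptide at 25 nM; detection used donor plus acceptor beads, 10 µg/mL apiece, read by AlphaScreen after 30 min at room temperature.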
# HCV inh: qHTS Assay for Inhibitors of Hepatitis C Virus (HCV); actives 3.4% (n = 340,000); Potency, µM (series often up to 41.8 µM), inactives show at the highest dose activity change, negative = inhibition, usual class: inhibitors; Huh7.5.1 HCVcc-Cre infection, luciferase reporter, 44 h; AID 651820, 2012
#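 Seed cells (1,000/well) for 4 h; treat with compound and infect with HCVcc-Cre, moi about 0.5. Incubate 44 h, then detect luciferase activity.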
# * marks the source's active call; other numbers are inactive results; ? = inconclusive; / = no result shown; [ ] = remark or other dose. A selection: hits, their analogues and other compounds. The true share with any hit is near 11%. The call rests on the fitted dose curve; in most records, active means well fitted curve in the direction sought with a large enough effect; inconclusive means small, poorly fitted or top-dose-only effect, or another doubt; inactive means no such curve, though single readings can be large; an effect the other way counts as inactive or inconclusive. Unless noted, on the % scale 0 is the no-effect control and ±100 the full control effect; potency means the concentration at half of the fitted maximal effect.
SMILES,Pf growth 48h,Pf growth 96h,AMA1-RON2 inh,HCV inh
O=C(c1ccc(OC2CCN(C/C=C/c3ccc(F)cc3)CC2)cc1)N1CCCC1,8.3µM*,4.1µM*,-6%,?
CCOC(=O)c1c(NC(=O)C2=C(C)NC(=S)NC2c2ccc(C)cc2)sc(C)c1C (stereo unspecified),12µM*,?,57%,10µM*
Cc1ccc(S(=O)(=O)NCCCCCC(=O)N(C)C)cc1,-11%,10µM*,-5%,15%
O=C(c1cc(COc2c(F)cccc2F)on1)N1CCC(c2ccncc2)CC1,?,?,16%,5µM*
CC(CCc1ccccc1)N1CCN(Cc2ccccc2)CC1 (stereo unspecified),26%,12µM*,-4%[11.6 µM],3%
C=CCN1C=CC(=O)CC1,52%,61%,2%,25%
COc1ccc(N2C(=O)CC(=O)NC2=O)cc1,28%,-5%,-4%,2%
CCOC(=O)C1CCN(C(=O)CN(c2cc(Cl)ccc2OC)S(=O)(=O)c2ccccc2)CC1,15µM*,?,12%,15%
COc1cccc2cc(-c3nnc(SCC(=O)Nc4nc(C)cs4)n3C)oc12,?,?,4%,13µM*
CCOC(=O)C1=C(C(F)(F)F)Nc2ncnn2C1c1ccc(OC)cc1OC (stereo unspecified),-10%,52%,-2%,-16%
O=C(c1cccc(S(=O)(=O)N2CCCC2)c1)N1CCCC(C(F)(F)F)C1 (stereo unspecified),-23%,24%,125%,13%
Cc1ccc(-n2ncc3c(=O)[nH]c(SC(C)C)nc32)cc1,-1%,27%,11%,?
Cc1ccc(C(=O)Nc2ccc(S(=O)(=O)NC3=NCCCCC3)cc2)cc1S(=O)(=O)N1CCOCC1,2.3µM*,13µM*,8%,-4%
Cc1[nH]c2ccccc2c1C(=O)C(=O)N1CCN(c2ccccc2F)CC1,12%,?,-2%,1%
O=C(C1=C[C@H](c2ccc3c(c2)OCO3)C[C@H](OCCCCO)O1)N1CCN(Cc2ccc3c(c2)OCO3)CC1,?,?,-4%,-26%
CC(C)Cc1nc2oc3c(Cl)ncnc3c2c2c1CCC2,32%,42%,-1%,4.5µM*
COc1ccc(C)cc1NS(=O)(=O)c1ccc2c(c1)n(C)c(=O)n2C,-9%,5.9µM*,1%,8%
CC(NS(=O)(=O)c1ccc(Br)cc1)C(=O)NCCc1ccccc1 (stereo unspecified),-20%,94%,-5%,-11%
Cc1ccc(C(=O)N/C(=C/c2ccccc2)C(=O)NC(Cc2ccccc2)C(=O)O)cc1 (stereo unspecified),4%,25%,-15%,-2%
C[C@H]1C=C(C(=O)NC2CC2)O[C@@H](OCc2ccc(CO)cc2)C1,47%,65%,2%,-3%
Cc1ccc(C(CNC(=O)C(=O)Nc2ccc3c(c2)OCCO3)N2CCN(C)CC2)cc1 (stereo unspecified),7.4µM*,-1%,5%,16%
O=C(Nc1nc2c(F)cc(F)cc2s1)c1ccccn1,122%,?,56%,10µM*
Cc1ccc(N=c2c([N+](=O)[O-])nn(-c3ccc4c(c3)OCCO4)n2O)cc1F,159%,?,10%,?
CCCOc1ccc(/C=N/NC(=O)CN2CCCCC2)cc1OCC,-19%,1%,0%,-17%
CCn1c(SCC(=O)N2c3ccccc3CCc3ccccc32)nnc1-c1ccc(OC)cc1,4.1µM*,9.3µM*,6%,?
SMILES,Pf growth 48h,Pf growth 96h,AMA1-RON2 inh,HCV inh
Cc1nc2c(c3c1[nH]c1ccccc13)C(O)CC(C)(C)C2 (stereo unspecified),?,27%,12%,?
CCN(Cc1ccccc1)C(=O)CCNS(=O)(=O)c1ccc2c(c1)CC(C)N2C(C)=O (stereo unspecified),8%,?,-2%,?
CCC(=O)Nc1cccc(-c2csc(-c3ccccc3)n2)c1,34%,-2%,12%,?
Cc1ccc(NC(=O)c2cc(-c3ccccc3)nn2-c2ccccc2)cc1,-13%,10µM*,-19%,?
O=C1c2ccccc2C(=O)N1c1ncn[nH]1,0%,8%,12%,12%
CCCS(=O)(=O)c1c(S(=O)(=O)CCC)c2cnccn2c1C(=O)c1ccc(CC)cc1,3.3µM*,/,1%,-20%
